Records with an inconclusive call do not appear. Calls of active or inactive are those of the source. The call rests on the fitted dose curve; in most records, active means well fitted curve in the direction sought with a large enough effect; inconclusive means small, poorly fitted or top-dose-only effect, or another doubt; inactive means no such curve, though single readings can be large; an effect the other way counts as inactive or inconclusive.
Tests used:
[1] = molecular target: ATP-dependent 6-phosphofructokinase (Trypanosoma brucei brucei) (UniProt O15648); assay: qHTS Assay to Find Inhibitors of T. brucei phosphofructokinase: hit validation (AID 492961);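 further: luminescence reports ADP formed as PFK phosphorylates fructose-6-phosphate with ATP; on the % scale 0 is the no-effect control and ±100 the full control effect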
How it was run: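 Measures ADP output of PFK (1.25 nM) at 0.1 mM ATP, 0.5 mM F6P, pH 8.0 TEA buffer with 5 mM MgCl2. No-enzyme wells define full inhibition; uninhibited enzyme wells define zero.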

[2] = qHTS profiling for inhibitors of Plasmodium falciparum proliferation (AID 504749); further: potency means the concentration at half of the fitted maximal effect;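 on activity, negative = inhibition: 0% = DMSO vehicle and full inhibition = artemisinin control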; on all read-outs here: nearly all actives have a fitted effect of over 60% in size; conditions: P. falciparum in erythrocytes, SYBR Green DNA, 72 h; for activity, negative = inhibition: at 28.7 µM (top of the series)
How it was run: (§1)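 Three-day growth assay of blood-stage parasites in erythrocytes (0.3% parasitemia, 2.5% hematocrit) at 37 C, 5% CO2, quantified by SYBR Green DNA staining after overnight detergent lysis.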

[3] = tested on: 3D7; assay: as above; conditions: P. falciparum in erythrocytes, SYBR Green DNA, 72 h; series mostly up to 28.7 µM
How it was run: as §1

[4] = tested on: 7G8; assay: as above; conditions: P. falciparum in erythrocytes, SYBR Green DNA, 72 h; series mostly up to 28.7 µM
How it was run: as §1

[5] = tested on: AS120; assay: as above; conditions: P. falciparum in erythrocytes, SYBR Green DNA, 72 h; series mostly up to 28.7 µM
How it was run: as §1

[6] = tested on: ATS189; assay: as above; conditions: P. falciparum in erythrocytes, SYBR Green DNA, 72 h; series mostly up to 28.7 µM
How it was run: as §1

[7] = tested on: CP185; assay: as above; conditions: P. falciparum in erythrocytes, SYBR Green DNA, 72 h; series mostly up to 28.7 µM
How it was run: as §1

[8] = tested on: CP191; assay: as above; conditions: P. falciparum in erythrocytes, SYBR Green DNA, 72 h; series mostly up to 28.7 µM
How it was run: as §1

[9] = tested on: CP192; assay: as above; conditions: P. falciparum in erythrocytes, SYBR Green DNA, 72 h; series mostly up to 28.7 µM
How it was run: as §1

[10] = tested on: CP194; assay: as above; conditions: P. falciparum in erythrocytes, SYBR Green DNA, 72 h; series mostly up to 28.7 µM
How it was run: as §1

[11] = tested on: CP201; assay: as above; conditions: P. falciparum in erythrocytes, SYBR Green DNA, 72 h; series mostly up to 28.7 µM
How it was run: as §1

[12] = tested on: CP203; assay: as above; conditions: P. falciparum in erythrocytes, SYBR Green DNA, 72 h; series mostly up to 28.7 µM
How it was run: as §1

[13] = tested on: CP237; assay: as above; conditions: P. falciparum in erythrocytes, SYBR Green DNA, 72 h; series mostly up to 28.7 µM
How it was run: as §1

[14] = tested on: CP238; assay: as above; conditions: P. falciparum in erythrocytes, SYBR Green DNA, 72 h; series mostly up to 28.7 µM
How it was run: as §1

[15] = tested on: CP247; assay: as above; conditions: P. falciparum in erythrocytes, SYBR Green DNA, 72 h; series mostly up to 28.7 µM
How it was run: as §1

[16] = tested on: CP286; assay: as above; conditions: P. falciparum in erythrocytes, SYBR Green DNA, 72 h; series mostly up to 28.7 µM
How it was run: as §1

[17] = tested on: CP291; assay: as above; conditions: P. falciparum in erythrocytes, SYBR Green DNA, 72 h; series mostly up to 28.7 µM
How it was run: as §1

[18] = tested on: DIV30; assay: as above; conditions: P. falciparum in erythrocytes, SYBR Green DNA, 72 h; series mostly up to 28.7 µM
How it was run: as §1

[19] = tested on: HB3; assay: as above; conditions: P. falciparum in erythrocytes, SYBR Green DNA, 72 h; series mostly up to 28.7 µM
How it was run: as §1

[20] = tested on: P94_40; assay: as above; conditions: P. falciparum in erythrocytes, SYBR Green DNA, 72 h; series mostly up to 28.7 µM
How it was run: as §1

Sequence of ATP-dependent 6-phosphofructokinase (Trypanosoma brucei brucei) (O15648 whole entry, looked up): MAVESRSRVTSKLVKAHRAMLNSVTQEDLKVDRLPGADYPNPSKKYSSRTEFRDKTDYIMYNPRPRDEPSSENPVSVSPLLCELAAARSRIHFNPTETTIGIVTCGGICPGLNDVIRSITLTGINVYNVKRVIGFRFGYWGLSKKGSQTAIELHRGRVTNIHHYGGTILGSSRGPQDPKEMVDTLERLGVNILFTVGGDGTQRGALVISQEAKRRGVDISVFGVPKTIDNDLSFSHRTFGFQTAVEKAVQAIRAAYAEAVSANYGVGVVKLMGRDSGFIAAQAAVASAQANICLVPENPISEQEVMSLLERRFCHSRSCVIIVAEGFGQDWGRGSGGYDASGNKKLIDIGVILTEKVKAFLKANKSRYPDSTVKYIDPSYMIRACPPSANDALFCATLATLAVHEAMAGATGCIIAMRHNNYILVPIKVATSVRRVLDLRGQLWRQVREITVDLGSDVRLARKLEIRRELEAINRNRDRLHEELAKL

CC1(C)SC2C(NC(=O)C(C(=O)O)c3ccccc3)C(=O)N2C1C(=O)O (stereo not given)
inactive: Potency [1] | activity, negative = inhibition ([2]; parasite line A) 5.75% | activity, negative = inhibition ([2]; parasite line B) 2.54% | Potency [3] | Potency [4] | Potency [5] | Potency [6] | Potency [7] | Potency [8] | Potency [9] | Potency [10] | Potency [11] | Potency [12] | Potency [13] | Potency [14] | Potency [15] | Potency [16] | Potency [17] | Potency [18] | Potency [19] | Potency [20]

CC(O)C1CCC2C3CCC4CC(O)CCC4(C)C3CCC12C (stereo not given)
inactive: Potency [1] | activity, negative = inhibition ([2]; parasite line A) 11.7% | activity, negative = inhibition ([2]; parasite line B) 5.42% | Potency [3] | Potency [4] | Potency [5] | Potency [6] | Potency [7] | Potency [8] | Potency [9] | Potency [10] | Potency [11] | Potency [12] | Potency [13] | Potency [14] | Potency [15] | Potency [16] | Potency [17] | Potency [18] | Potency [19] | Potency [20]

CC(=O)OCC(=O)[C@@]1(O)CCC2C3CCC4=CC(=O)C=CC4(C)C3C(O)C[C@]21C (stereo not given in full)
inactive: Potency [1] | activity, negative = inhibition ([2]; parasite line A) 8.28% | activity, negative = inhibition ([2]; parasite line B) 10.3% | Potency [3] | Potency [4] | Potency [5] | Potency [6] | Potency [7] | Potency [8] | Potency [9] | Potency [10] | Potency [11] | Potency [12] | Potency [13] | Potency [14] | Potency [15] | Potency [16] | Potency [17] | Potency [18] | Potency [19] | Potency [20]

C[C@H]1[C@@H](OC(=O)CCC(=O)O)OC2OC3(C)CC[C@H]4[C@H](C)CC[C@@H]1[C@@]24OO3 (stereo not given in full)
inactive: Potency [1]
active: Potency ([2]; parasite line A) 4 nM | Potency ([2]; parasite line B) 3.5 nM | Potency [3] 5 nM | Potency [4] 1.4 nM | Potency [5] 5 nM | Potency [6] 2.8 nM | Potency [7] 5 nM | Potency [8] 4.5 nM | Potency [9] 9.5 nM | Potency [10] 6 nM | Potency [11] 12 nM | Potency [12] 5.4 nM | Potency [13] 6.3 nM | Potency [14] 4.5 nM | Potency [15] 5 nM | Potency [16] 10 nM | Potency [17] 4.3 nM | Potency [18] 4.3 nM | Potency [19] 5 nM | Potency [20] 2.2 nM

OC[C@@H]1O[C@](CO)(O[C@H]2O[C@H](CO)[C@@H](O)[C@H](O)[C@H]2O)[C@H](O)[C@H]1O
inactive: Potency [1] | activity, negative = inhibition ([2]; parasite line A) -1.62% | activity, negative = inhibition ([2]; parasite line B) 7.05% | Potency [3] | Potency [4] | Potency [5] | Potency [6] | Potency [7] | Potency [8] | Potency [9] | Potency [10] | Potency [11] | Potency [12] | Potency [13] | Potency [14] | Potency [15] | Potency [16] | Potency [17] | Potency [18] | Potency [19] | Potency [20]

CCCCCCCCCCCC(=O)OCC(O)C1OCC(O)C1O (stereo not given)
inactive: Potency [1] | activity, negative = inhibition ([2]; parasite line A) -2.73% | activity, negative = inhibition ([2]; parasite line B) 8.41% | Potency [3] | Potency [4] | Potency [5] | Potency [6] | Potency [7] | Potency [8] | Potency [9] | Potency [10] | Potency [11] | Potency [12] | Potency [13] | Potency [14] | Potency [15] | Potency [16] | Potency [17] | Potency [18] | Potency [19] | Potency [20]

Cc1onc(-c2c(F)cccc2Cl)c1C(=O)NC1C(=O)N2C1SC(C)(C)C2C(=O)O (stereo not given)
inactive: Potency [1] | activity, negative = inhibition ([2]; parasite line A) 3.14% | activity, negative = inhibition ([2]; parasite line B) -4.31% | Potency [3] | Potency [4] | Potency [5] | Potency [6] | Potency [7] | Potency [8] | Potency [9] | Potency [10] | Potency [11] | Potency [12] | Potency [13] | Potency [14] | Potency [15] | Potency [16] | Potency [17] | Potency [18] | Potency [19] | Potency [20]

CO[C@H]1C[C@@H]2CC[C@@H](C)[C@@](O)(O2)C(=O)C(=O)N2CCCC[C@H]2C(=O)O[C@H]([C@H](C)C[C@@H]2CC[C@@H](O)[C@H](OC)C2)CC(=O)[C@H](C)/C=C(\C)[C@@H](O)[C@@H](OC)C(=O)[C@H](C)C[C@H](C)/C=C/C=C/C=C/1C
inactive: Potency [1]
active: Potency ([2]; parasite line A) 3550 nM | Potency ([2]; parasite line B) 1780 nM | Potency [3] 2820 nM | Potency [4] 1000 nM | Potency [5] 1780 nM | Potency [6] 3550 nM | Potency [7] 5620 nM | Potency [8] 2240 nM | Potency [9] 4780 nM | Potency [10] 3380 nM | Potency [11] 6010 nM | Potency [12] 1690 nM | Potency [13] 5010 nM | Potency [14] 3980 nM | Potency [15] 3550 nM | Potency [16] 5010 nM | Potency [17] 4260 nM | Potency [18] 1900 nM | Potency [19] 8910 nM | Potency [20] 2240 nM

CC(CCC(=O)O)C1CCC2C3C(=O)C[C@@H]4CC(=O)CC[C@@]4(C)C3CC(=O)[C@]12C (stereo not given in full)
inactive: Potency [1] | activity, negative = inhibition ([2]; parasite line A) -3.83% | activity, negative = inhibition ([2]; parasite line B) 1.51% | Potency [3] | Potency [4] | Potency [5] | Potency [6] | Potency [7] | Potency [8] | Potency [9] | Potency [10] | Potency [11] | Potency [12] | Potency [13] | Potency [14] | Potency [15] | Potency [16] | Potency [17] | Potency [18] | Potency [19] | Potency [20]

CC[C@@H]1/C=C(\C)C[C@H](C)C[C@H](OC)[C@H]2O[C@@](O)(C(=O)C(=O)N3CCCC[C@H]3C(=O)O[C@H](/C(C)=C/[C@@H]3CC[C@H](Cl)[C@H](OC)C3)[C@H](C)[C@@H](O)CC1=O)[C@H](C)C[C@@H]2OC
inactive: Potency [1] | activity, negative = inhibition ([2]; parasite line A) 10.4% | activity, negative = inhibition ([2]; parasite line B) 3.17% | Potency [3] | Potency [4] | Potency [5] | Potency [6] | Potency [7] | Potency [8] | Potency [9] | Potency [10] | Potency [11] | Potency [12] | Potency [13] | Potency [14] | Potency [15] | Potency [16] | Potency [17] | Potency [18] | Potency [19] | Potency [20]

From PubChem BioAssay (NCATS)
